Data as given in PubChem BioAssay (NCI).
This is part of a sample that, as a whole, favours compounds with a hit. Of some 79,000 tested, about 15% had one in any assay. Activity calls are given as the source filed them. Cut-off read from the data, not from the text of the source: active = growth inhibition above about 70%; inactive = the rest.

Experiments:
[1] = NCI Yeast Anticancer Drug Screen. Data for the wt1 strain (AID 149);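 note: 0% = growth of vehicle-treated wt1 cultures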; conditions: S. cerevisiae wt1 strain (SPY 50644) growth inhibition, hits give high values
In short: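 Growth inhibition read against vehicle controls after compound exposure of the wt1 yeast strain.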

[2] = NCI Yeast Anticancer Drug Screen. Data for the rad50EPP+ strain (AID 151);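 note: 0% = growth of vehicle-treated control cultures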; conditions: S. cerevisiae rad50 mutant strain, hits give high values
In short: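 In this screen, rad50EPP+ yeast were exposed to compounds. Growth inhibition was scored against vehicle-treated controls.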

[3] = NCI Yeast Anticancer Drug Screen. Data for the mgt1 strain (AID 153); conditions: S. cerevisiae mgt1 mutant growth inhibition, hits give high values
In short: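 mgt1 strain exposed; growth vs vehicle control recorded as inhibition.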

[4] = NCI Yeast Anticancer Drug Screen. Data for the rad50 strain (AID 155);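 note: 0% = growth of vehicle-only cultures of the same strain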; conditions: S. cerevisiae rad50 strain growth inhibition, hits give high values
In short: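 Readout: growth inhibition relative to vehicle-treated cultures. Compound exposure was carried out in a genetically defined yeast strain deficient in DNA damage repair.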

[5] = NCI Yeast Anticancer Drug Screen. Data for the mec2-1 strain (AID 157); conditions: S. cerevisiae mec2-1 strain, hits give high values
In short: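 Vehicle-treated cultures served as reference for growth inhibition of compound-exposed mec2-1 yeast.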

[6] = NCI Yeast Anticancer Drug Screen. Data for the rad14 strain (AID 159);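 note: 0% = growth of vehicle-treated control cultures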; conditions: S. cerevisiae rad14 strain growth inhibition, hits give high values
In short: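 Growth inhibition vs vehicle controls; genetically altered yeast strain (DNA damage repair defect) treated with test compounds.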

[7] = NCI Yeast Anticancer Drug Screen. Data for the sgs1 mgt1 strain (AID 161);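 note: 0% = growth of cultures given vehicle only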; conditions: S. cerevisiae sgs1 mgt1 strain, hits give high values
In short: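 Read-out: growth inhibition vs vehicle controls. Cells: mutant yeast strain deficient in DNA damage repair.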

[8] = NCI Yeast Anticancer Drug Screen. Data for the cln2 rad14 strain (AID 165);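 note: 0% = growth equal to vehicle treated cultures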; conditions: S. cerevisiae cln2 rad14 strain, hits give high values
In short: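 Each compound was tested on cln2 rad14 yeast. Inhibition of growth was calculated against vehicle-exposed controls.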

[9] = NCI Yeast Anticancer Drug Screen. Data for the bub3 strain (AID 167); conditions: S. cerevisiae bub3 mutant strain, hits give high values
In short: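 Readout: yeast growth inhibition, expressed relative to vehicle-only wells. The test organism is a mutant strain from a panel with lesions in DNA repair or checkpoint genes.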

[10] = NCI Yeast Anticancer Drug Screen. Data for the wt2 strain (AID 169);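 note: 0% = growth of vehicle-treated yeast cultures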; conditions: S. cerevisiae wt2 strain growth inhibition, hits give high values
In short: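 Inhibition of yeast growth was determined after compound treatment, normalised to controls receiving only vehicle.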

[11] = NCI Yeast Anticancer Drug Screen. Data for the mlh1 strain (AID 171);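 note: 0% = growth of vehicle-treated control cultures of the same strain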; conditions: S. cerevisiae mlh1 strain growth inhibition, hits give high values
In short: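 Vehicle-normalised growth inhibition of a repair- or checkpoint-altered yeast strain following compound treatment.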

[12] = NCI Yeast Anticancer Drug Screen. Data for the mlh1 rad18 strain (AID 175); conditions: S. cerevisiae mlh1 rad18 strain growth inhibition, hits give high values
In short: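 Vehicle-treated cultures served as the reference for growth inhibition in a yeast strain carrying DNA damage repair alterations exposed to each compound.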

[13] = NCI Yeast Anticancer Drug Screen. Data for the rad18 strain (AID 177); conditions: S. cerevisiae rad18 mutant growth inhibition, hits give high values
In short: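 Test articles were incubated with altered yeast defective in DNA damage repair. Results are given as inhibition of growth versus vehicle.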

[14] = NCI Yeast Anticancer Drug Screen. Data for the CLN2oe strain (AID 163);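 note: 0% = growth of vehicle-only control cultures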; conditions: S. cerevisiae CLN2oe strain, hits give high values
In short: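 Inhibition relative to vehicle-treated yeast is reported. Cells: strain with genetic alteration in cell-cycle control, grown with compound.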

[15] = NCI Yeast Anticancer Drug Screen. Data for the sgs1 strain (AID 173);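 note: 0% = growth of vehicle-only control cultures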; conditions: S. cerevisiae sgs1 mutant, hits give high values
In short: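 Screen format: yeast with repair or checkpoint alterations, compound exposure, growth read relative to vehicle.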

[16] = at 5.0 µM (retest, dose inferred, filed as 0.5)
[17] = at 50.0 µM (retest, dose inferred, filed as 5.0)

Measured: growth inhibition

COc1ccc(/C=C2\CCc3ccccc3C2=O)cc1OC
inactive: [1]; at 1.2 µM -13% | [1]; at 3.7 µM -2% | [1]; at 11.0 µM -11% | [1]; at 33.0 µM 24% | [2]; at 1.2 µM -24% | [2]; at 3.7 µM -26% | [2]; at 11.0 µM 1% | [2]; at 33.0 µM 32% | [2]; at 100.0 µM 40% | [3]; at 1.2 µM 2% | [3]; at 3.7 µM 5% | [3]; at 11.0 µM 21% | [3]; at 33.0 µM 67% | [4]; at 1.2 µM 3% | [4]; at 3.7 µM -2% | [4]; [16] 36% | [4]; at 11.0 µM -1% | [4]; at 33.0 µM 22% | [4]; [17] 51% | [5]; at 1.2 µM -36% | [5]; at 3.7 µM -8% | [5]; [16] -11% | [5]; at 11.0 µM -22% | [5]; at 33.0 µM 24% | [5]; [17] 66% | [5]; at 50.0 µM 60.3% | [6]; at 1.2 µM -16% | [6]; at 3.7 µM -13% | [6]; at 11.0 µM -20% | [6]; at 33.0 µM 19% | [7]; [16] 37% | [7]; [17] 68% | [8]; [16] 23% | [8]; [17] 48% | [8]; at 50.0 µM 60.9% | [9]; at 1.2 µM 24% | [9]; at 3.7 µM 29% | [9]; [16] 25% | [9]; at 11.0 µM 51% | [10]; at 1.2 µM -38% | [10]; at 3.7 µM -25% | [10]; at 11.0 µM -28% | [10]; at 33.0 µM 53% | [11]; at 1.2 µM 20% | [11]; at 3.7 µM 29% | [11]; at 11.0 µM 26% | [12]; [16] 10% | [12]; at 50.0 µM 63.5% | [13]; at 1.2 µM -20% | [13]; at 3.7 µM -10% | [13]; at 11.0 µM -18% | [13]; at 33.0 µM 19%
active: [1]; at 100.0 µM 88% | [3]; at 100.0 µM 89% | [4]; at 50.0 µM 83.3% | [4]; at 100.0 µM 82% | [5]; at 100.0 µM 90% | [6]; at 100.0 µM 80% | [7]; at 50.0 µM 84.8% | [9]; at 33.0 µM 76% | [9]; [17] 95% | [9]; at 50.0 µM 87.6% | [9]; at 100.0 µM 94% | [10]; at 100.0 µM 91% | [11]; at 33.0 µM 79% | [11]; at 100.0 µM 91% | [12]; [17] 91% | [13]; at 100.0 µM 88%

CC[N+]1(C)CCC(O)(/C=C/c2ccc(Cl)c(Cl)c2)C(C(=O)/C=C/c2ccc(Cl)c(Cl)c2)C1 (stereo unspecified)
inactive: [1]; at 1.2 µM -29% | [1]; at 3.7 µM 30% | [2]; at 1.2 µM 12% | [3]; at 1.2 µM 7% | [4]; at 1.2 µM 7% | [4]; at 3.7 µM 52% | [5]; at 1.2 µM 36% | [6]; at 1.2 µM 6% | [6]; at 3.7 µM 39% | [14]; at 1.2 µM -8% | [14]; at 3.7 µM 15% | [8]; [16] 46% | [9]; at 1.2 µM 0% | [9]; at 3.7 µM 20% | [10]; at 1.2 µM -4% | [10]; at 3.7 µM 29% | [15]; at 1.2 µM 15% | [13]; at 1.2 µM 29%
active: [1]; at 11.0 µM 99% | [1]; at 33.0 µM 99% | [1]; at 100.0 µM 98% | [2]; at 3.7 µM 85% | [2]; at 11.0 µM 99% | [2]; at 33.0 µM 99% | [2]; at 100.0 µM 99% | [3]; at 3.7 µM 72% | [3]; at 11.0 µM 99% | [3]; at 33.0 µM 99% | [3]; at 100.0 µM 99% | [4]; [16] 85% | [4]; at 11.0 µM 99% | [4]; at 33.0 µM 99% | [4]; [17] 98% | [4]; at 50.0 µM 99.5% | [4]; at 100.0 µM 98% | [5]; at 3.7 µM 88% | [5]; [16] 86% | [5]; at 11.0 µM 99% | [5]; at 33.0 µM 99% | [5]; [17] 99% | [5]; at 50.0 µM 99.3% | [5]; at 100.0 µM 99% | [6]; at 11.0 µM 99% | [6]; at 33.0 µM 99% | [6]; at 100.0 µM 99% | [7]; [16] 88% | [7]; [17] 98% | [7]; at 50.0 µM 99.5% | [14]; at 11.0 µM 99% | [14]; at 33.0 µM 98% | [14]; at 100.0 µM 99% | [8]; [17] 99% | [8]; at 50.0 µM 99% | [9]; [16] 90% | [9]; at 11.0 µM 98% | [9]; at 33.0 µM 99% | [9]; [17] 99% | [9]; at 50.0 µM 99.1% | [9]; at 100.0 µM 96% | [10]; at 11.0 µM 99% | [10]; at 33.0 µM 99% | [10]; at 100.0 µM 99% | [15]; at 3.7 µM 71% | [15]; at 11.0 µM 99% | [15]; at 33.0 µM 99% | [15]; at 100.0 µM 98% | [12]; [16] 82% | [12]; [17] 99% | [12]; at 50.0 µM 99.2% | [13]; at 3.7 µM 77% | [13]; at 11.0 µM 99% | [13]; at 33.0 µM 99% | [13]; at 100.0 µM 99%
